# Assay results: PubChem BioAssay AID1159580 (chemical genetic matrix, 2015)
# Where “and” joins values, the source holds several entries; their conditions need not be identical. Identical values can stand only once. Among all 5,500 compounds or so, about 2,000 (36%) were called active. Another 18% or so got no clear call; they are omitted. The list shows a part of the results. A number with no mark means an inactive call. Rule as the data show it: active = normalized growth mostly below about 0.91 (no sharp cut-off); inconclusive = no clear call, values can overlap the other calls; inactive = mostly above about 0.92.
# Assay: chemical genetic growth profiling, strain panel (AID 1159580);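 also: tested at 20 µM; growth read once vehicle control cultures reached saturation at 30 °C; 1 = growth at the plate median or of vehicle wells; lower values mean less growth of the strain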
# Settings: S. cerevisiae deletion strains, growth OD
smiles,measurement,setting,value
COc1ccc(-c2oc3c(CC=C(C)C)c(O[C@@H]4O[C@H](CO)[C@@H](O)[C@H](O)[C@H]4O)cc(O)c3c(=O)c2O[C@@H]2O[C@@H](C)[C@H](O)[C@@H](O)[C@H]2O)cc1,normalized growth,"locus YAL013W, strain DEP1, hits give low values",1.04
same,normalized growth,"locus YAL021C, strain ccr4, hits give low values",1.05
same,normalized growth,"locus YAL026C, strain drs2, hits give low values",1.05
same,normalized growth,"locus YAL030W, strain snc1, hits give low values",1.04
same,normalized growth,"locus YBL061C, strain skt5, hits give low values",1.03
same,normalized growth,"locus YBR009C, strain hhf1, hits give low values",1.03
same,normalized growth,"locus YBR021W, strain FUR4, hits give low values",1.19 [resistant] (active)
same,normalized growth,"locus YBR023C, strain chs3, hits give low values",1.02
same,normalized growth,"locus YBR171W, strain sec66, hits give low values",1.06
same,normalized growth,"locus YBR229C, strain ROT2, hits give low values",1
same,normalized growth,"locus YBR231C, strain swc5, hits give low values",1.03
same,normalized growth,"locus YBR279W, strain paf1, hits give low values",1.03
same,normalized growth,"locus YCL011C, strain gbp2, hits give low values",1.03
same,normalized growth,"locus YCL016C, strain dcc1, hits give low values",1
same,normalized growth,"locus YCL029C, strain bik1, hits give low values",0.976
same,normalized growth,"locus YCL061C, strain MRC1, hits give low values",1.04
same,normalized growth,"locus YCL069W, strain vba3, hits give low values",1.02
same,normalized growth,"locus YCR088W, strain abp1, hits give low values",1.04
same,normalized growth,"locus YDL005C, strain med2, hits give low values",1.03
same,normalized growth,"locus YDL035C, strain GPR1, hits give low values",1
same,normalized growth,"locus YDL040C, strain nat1, hits give low values",1.02
same,normalized growth,"locus YDL074C, strain BRE1, hits give low values",0.988
same,normalized growth,"locus YDL101C, strain DUN1, hits give low values",0.989
same,normalized growth,"locus YDL185W, strain tfp1, hits give low values",0.955
same,normalized growth,"locus YDL192W, strain arf1, hits give low values",0.987
same,normalized growth,"locus YDR001C, strain nth1, hits give low values",1.04
same,normalized growth,"locus YDR069C, strain doa4, hits give low values",1.06
same,normalized growth,"locus YDR101C, strain arx1, hits give low values",0.975
same,normalized growth,"locus YDR137W, strain rgp1, hits give low values",1.07
same,normalized growth,"locus YDR150W, strain NUM1, hits give low values",1.01
same,normalized growth,"locus YDR159W, strain sac3, hits give low values",1.07
same,normalized growth,"locus YDR162C, strain NBP2, hits give low values",0.989
same,normalized growth,"locus YDR195W, strain ref2",1.05
same,normalized growth,"locus YDR297W, strain sur2, hits give low values",1.03
same,normalized growth,"locus YDR318W, strain mcm21, hits give low values",0.986
same,normalized growth,"locus YDR334W, strain swr1, hits give low values",1.04
same,normalized growth,"locus YDR335W, strain msn5, hits give low values",1.02
same,normalized growth,"locus YDR388W, hits give low values",0.99
same,normalized growth,"locus YDR392W, strain spt3, hits give low values",1
same,normalized growth,"locus YDR502C, strain sam2, hits give low values",0.989
same,normalized growth,"locus YEL003W, strain gim4, hits give low values",1.03
same,normalized growth,"locus YEL037C, strain rad23, hits give low values",1.03
same,normalized growth,"locus YEL061C, strain CIN8 (second series), hits give low values",1.04
same,normalized growth,"locus YEL061C, strain CIN8, hits give low values",0.993
same,normalized growth,"locus YER015W, strain faa2, hits give low values",1.02
same,normalized growth,"locus YER016W, strain bim1, hits give low values",1.03
same,normalized growth,"locus YER110C, hits give low values",0.966
same,normalized growth,"locus YER111C, strain swi4, hits give low values",1.05
same,normalized growth,"locus YER155C, strain BEM2 (second series), hits give low values",1.05
same,normalized growth,"locus YER155C, strain BEM2, hits give low values",1
same,normalized growth,"locus YER167W, strain BCK2, hits give low values",1.01
same,normalized growth,"locus YFR010W, strain ubp6, hits give low values",1.05
same,normalized growth,"locus YGL078C, strain dbp3, hits give low values",0.983
same,normalized growth,"locus YGL086W, strain mad1, hits give low values",0.975
same,normalized growth,"locus YGL167C, strain pmr1, hits give low values",1.02
same,normalized growth,"locus YGL173C, strain kem1, hits give low values",1.05
same,normalized growth,"locus YGL227W, strain vid30, hits give low values",1.04
same,normalized growth,"locus YGL240W, strain doc1, hits give low values",1.04
same,normalized growth,"locus YGL248W, strain PDE1, hits give low values",1.01
same,normalized growth,"locus YGL253W, strain hxk2, hits give low values",0.946
same,normalized growth,"locus YGR078C, strain PAC10, hits give low values",1
same,normalized growth,"locus YGR135W, strain pre9, hits give low values",1
same,normalized growth,"locus YGR252W, strain gcn5, hits give low values",1.06
same,normalized growth,"locus YHR013C, strain ard1, hits give low values",1.03
same,normalized growth,"locus YHR027C, strain rpn1, hits give low values",1.03
same,normalized growth,"locus YHR030C, strain SLT2, hits give low values",0.99 and 1.02
same,normalized growth,"locus YHR079C, strain IRE1 (second series), hits give low values",0.965
same,normalized growth,"locus YHR079C, strain IRE1, hits give low values",1.03
same,normalized growth,"locus YHR094C, strain hxt1, hits give low values",0.988
same,normalized growth,"locus YHR129C, strain ARP1, hits give low values",0.996
same,normalized growth,"locus YHR142W, strain chs7, hits give low values",1.01
same,normalized growth,"locus YHR200W, strain rpn10, hits give low values",0.997
same,normalized growth,"locus YIL066C, strain RNR3, hits give low values",1.02
same,normalized growth,"locus YIL073C, strain SPO22, hits give low values",0.924
same,normalized growth,"locus YIL125W, strain kgd1, hits give low values",0.985
same,normalized growth,"locus YIR030C, strain dcg1, hits give low values",0.983
same,normalized growth,"locus YJL092W, strain hpr5, hits give low values",1.04
same,normalized growth,"locus YJL095W, strain BCK1 (second series), hits give low values",1.03
same,normalized growth,"locus YJL095W, strain BCK1, hits give low values",0.975 and 1.02
same,normalized growth,"locus YJL115W, strain asf1, hits give low values",1.05
same,normalized growth,"locus YJL129C, strain trk1, hits give low values",1.02
same,normalized growth,"locus YJL134W, strain LCB3, hits give low values",1.01
same,normalized growth,"locus YJL154C, strain vps35, hits give low values",1.04
same,normalized growth,"locus YJL164C, strain tpk1, hits give low values",1.01
same,normalized growth,"locus YJL166W, strain qcr8, hits give low values",1.04
same,normalized growth,"locus YJL168C, strain set2, hits give low values",0.985
same,normalized growth,"locus YJL187C, strain SWE1 (second series), hits give low values",0.987
same,normalized growth,"locus YJL187C, strain SWE1, hits give low values",1.02
same,normalized growth,"locus YJR043C, strain POL32, hits give low values",1.04
